# Data as given in PubChem BioAssay AID1159580 (chemical genetic matrix, 2015).
# The whole screen tested about 5,500 compounds, of which about 2,000 (36%) were called active. Not shown: some 18% with an inconclusive outcome. Some of the results follow. A number with no mark means an inactive call. Cut-off read from the data, not from the text of the source: active = normalized growth mostly below about 0.91 (no sharp cut-off); inconclusive = no clear call, values can overlap the other calls; inactive = mostly above about 0.92.
# Experiment: chemical genetic growth profiling, strain panel (AID 1159580);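 note: tested at 20 µM; growth read once vehicle control cultures reached saturation at 30 °C; 1 = growth at the plate median or of vehicle wells; lower values mean less growth of the strain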
# Details: S. cerevisiae deletion strains, growth OD
# [1] = locus YDL101C, strain DUN1, active compounds read low
# [2] = locus YHR030C, strain SLT2, active compounds read low
structure (smiles),measurement,setting,value
N/C(=N\OC(=O)c1ccno1)c1ccc(C(F)(F)F)cc1,normalized growth,"locus YAL013W, strain DEP1, active compounds read low",0.951
same,normalized growth,"locus YBR229C, strain ROT2, active compounds read low",0.992
same,normalized growth,"locus YCL061C, strain MRC1, active compounds read low",0.974
same,normalized growth,[1],1.02
same,normalized growth,"locus YDR150W, strain NUM1, active compounds read low",0.978
same,normalized growth,"locus YEL061C, strain CIN8, active compounds read low",1
same,normalized growth,"locus YGR078C, strain PAC10, active compounds read low",0.971
same,normalized growth,"locus YGR229C, strain SMI1, active compounds read low",1.02
same,normalized growth,[2],0.888
same,normalized growth,"locus YHR087W, strain rtc3, active compounds read low",0.966
same,normalized growth,"locus YJL187C, strain SWE1, active compounds read low",0.993
same,normalized growth,"locus YJR043C, strain POL32, active compounds read low",0.988
same,normalized growth,"locus YJR075W, strain HOC1, active compounds read low",1.01
same,normalized growth,"locus YKL190W, strain CNB1, active compounds read low",1.01
same,normalized growth,"locus YLR039C, strain RIC1, active compounds read low",0.91
same,normalized growth,"locus YLR058C, strain SHM2 (second series), active compounds read low",0.988
same,normalized growth,"locus YLR085C, strain ARP6, active compounds read low",1.06
same,normalized growth,"locus YLR262C, strain YPT6, active compounds read low",0.944
same,normalized growth,"locus YML094W, strain GIM5, active compounds read low",0.95
same,normalized growth,"locus YMR219W, strain ESC1, active compounds read low",0.996
same,normalized growth,"locus YMR263W, strain SAP30, active compounds read low",0.98
same,normalized growth,"locus YMR307W, strain GAS1, active compounds read low",1.17
same,normalized growth,"locus YNL153C, strain GIM3, active compounds read low",0.973
same,normalized growth,"locus YNL298W, strain CLA4 (second series), active compounds read low",0.949
same,normalized growth,"locus YNL322C, strain KRE1, active compounds read low",0.987
same,normalized growth,"locus YNR030W, strain Alg12, active compounds read low",0.939
same,normalized growth,"locus YOL006C, strain TOP1, active compounds read low",0.939
same,normalized growth,"locus YPL055C, strain LGE1, active compounds read low",0.839
same,normalized growth,"locus YPL241C, strain CIN2, active compounds read low",1.03
same,normalized growth,"locus YPR135W, strain CTF4, active compounds read low",0.82
Cc1cc(C(=O)O/N=C(/N)c2ccc([N+](=O)[O-])o2)no1,normalized growth,"locus YAR019C, strain CDC15, active compounds read low",0.961
same,normalized growth,"locus YBL105C, strain PKC1, active compounds read low",0.968
same,normalized growth,"locus YBR135W, strain CKS1, active compounds read low",0.963
same,normalized growth,"locus YBR136W, strain MEC1, active compounds read low",0.962
same,normalized growth,"locus YBR160W, strain CDC28, active compounds read low",0.951
same,normalized growth,"locus YDL017W, strain CDC7, active compounds read low",0.963
same,normalized growth,"locus YDL028C, strain MPS1, active compounds read low",0.931
same,normalized growth,[1],0.964
same,normalized growth,"locus YDL108W, strain KIN28, active compounds read low",0.949
same,normalized growth,"locus YDL132W, strain cdc53, active compounds read low",0.968
same,normalized growth,"locus YDL214C, strain PRR2, active compounds read low",0.887
same,normalized growth,"locus YDR052C, strain DBF4, active compounds read low",0.919
same,normalized growth,"locus YDR054C, strain cdc34, active compounds read low",0.991
same,normalized growth,"locus YDR226W, strain ADK1, active compounds read low",0.927
same,normalized growth,"locus YDR477W, strain SNF1, active compounds read low",0.918
same,normalized growth,"locus YER123W, strain YCK3, active compounds read low",0.87
same,normalized growth,"locus YER133W, strain GLC7, active compounds read low",0.963
same,normalized growth,"locus YFL009W, strain cdc4, active compounds read low",0.97
same,normalized growth,"locus YFL029C, strain CAK1, active compounds read low",0.965
same,normalized growth,"locus YFR003C, strain YPI1, active compounds read low",0.955
same,normalized growth,"locus YFR019W, strain FAB1, active compounds read low",0.877
same,normalized growth,"locus YFR028C, strain CDC14, active compounds read low",0.938
same,normalized growth,"locus YGR040W, strain KSS1, active compounds read low",0.848
same,normalized growth,"locus YGR052W, strain FMP48, active compounds read low",0.869
same,normalized growth,"locus YGR092W, strain DBF2, active compounds read low",0.178 (active)
same,normalized growth,[2],0.218 (active)
same,normalized growth,"locus YHR079C, strain IRE1, active compounds read low",0.832
same,normalized growth,"locus YHR082C, strain KSP1, active compounds read low",0.892
same,normalized growth,"locus YHR205W, strain SCH9, active compounds read low",0.745
same,normalized growth,"locus YIL147C, strain SLN1, active compounds read low",0.946
same,normalized growth,"locus YJL095W, strain BCK1, active compounds read low",0.796
same,normalized growth,"locus YJL128C, strain PBS2, active compounds read low",0.895
same,normalized growth,"locus YJL157C, strain FAR1, active compounds read low",0.914
same,normalized growth,"locus YJR016C, strain ILV3, active compounds read low",0.953
same,normalized growth,"locus YJR066W, strain TOR1 (second series), active compounds read low",0.822
same,normalized growth,"locus YJR066W, strain TOR1, active compounds read low",0.809
same,normalized growth,"locus YKL048C, strain ELM1, active compounds read low",0.831
same,normalized growth,"locus YKL067W, strain YNK1, active compounds read low",0.868
same,normalized growth,"locus YKL101W, strain HSL1, active compounds read low",0.83
same,normalized growth,"locus YKL193C, strain SDS22, active compounds read low",0.962
same,normalized growth,"locus YKL203C, strain TOR2, active compounds read low",0.99
same,normalized growth,"locus YLR113W, strain HOG1, active compounds read low",0.757 (active)
same,normalized growth,"locus YLR133W, strain CKI1, active compounds read low",0.894
same,normalized growth,"locus YLR403W, strain SFP1, active compounds read low",0.927
same,normalized growth,"locus YML070W, strain DAK1, active compounds read low",0.846
same,normalized growth,"locus YMR001C, strain CDC5, active compounds read low",0.963
same,normalized growth,"locus YMR205C, strain PFK2 (second series), active compounds read low",0.938
same,normalized growth,"locus YMR277W, strain FCP1, active compounds read low",0.941
same,normalized growth,"locus YNL006W, strain LST8, active compounds read low",0.979
same,normalized growth,"locus YNL020C, strain ARK1, active compounds read low",0.885
same,normalized growth,"locus YNL161W, strain CBK1, active compounds read low",0.967
same,normalized growth,"locus YNL183C, strain NPR1, active compounds read low",0.898
same,normalized growth,"locus YNL207W, strain RIO2, active compounds read low",0.948
same,normalized growth,"locus YNL222W, strain SSU72, active compounds read low",0.957
same,normalized growth,"locus YNL307C, strain MCK1 (second series), active compounds read low",0.825
same,normalized growth,"locus YOL078W, strain AVO1, active compounds read low",0.952
same,normalized growth,"locus YOL136C, strain PFK27, active compounds read low",0.873
same,normalized growth,"locus YOR061W, strain CKA2, active compounds read low",0.866
same,normalized growth,"locus YOR119C, strain RIO1, active compounds read low",0.888
same,normalized growth,"locus YOR231W, strain MKK1, active compounds read low",0.567 (active)
same,normalized growth,"locus YOR329C, strain SCD5, active compounds read low",0.965
same,normalized growth,"locus YPL031C, strain PHO85, active compounds read low",0.92
same,normalized growth,"locus YPL153C, strain RAD53, active compounds read low",0.949
same,normalized growth,"locus YPL204W, strain HRR25, active compounds read low",0.946
same,normalized growth,"locus YPL209C, strain IPL1, active compounds read low",0.964
same,normalized growth,"locus YPL256C, strain CLN2, active compounds read low",0.741 (active)
same,normalized growth,"locus YPR025C, strain CCL1, active compounds read low",0.97
same,normalized growth,"locus YPR106W, strain ISR1, active compounds read low",0.936
same,normalized growth,"locus YPR111W, strain DBF20, active compounds read low",0.896
same,normalized growth,"strain NNK1, active compounds read low",0.94
same,normalized growth,"strain TSCII, active compounds read low",0.965
